Results published in the supplement of paper PMC8728848.
Shown is part of a subset that was picked to be rich in the strongest signals.

How the values were obtained:
Assay in all cases: glycan array binding signal (z-score within array); higher = stronger binding
Conditions in all cases: glycan notation: IUPAC condensed, linker removed
Fuc(b1-3)GlcNAc = system: Fuc(b1-3)GlcNAc
In short: (§1)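 Arrays were curated from the Consortium for Functional Glycomics database, 3228 in total, and kept only where the protein sequence was available. Binding is expressed as a within-array Z-score. This score was averaged across arrays of the same protein sequence at different concentrations or buffers and across linkers, and negative values can be read as non-binding.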

[1] = system: Gal(a1-3)Gal(b1-3)GlcNAc(b1-2)Man
In short: as §1

[2] = system: Gal(a1-3)Gal(b1-3)[Fuc(a1-4)]GlcNAc(b1-2)Man(a1-3)[Gal(a1-3)Gal(b1-3)[Fuc(a1-4)]GlcNAc(b1-2)Man(a1-6)]Man(b1-4)GlcNAc(b1-4)GlcNAc
In short: as §1

Gal(a1-3)Gal(b1-3)GlcNAc = system: Gal(a1-3)Gal(b1-3)GlcNAc
In short: as §1

Fuc(a1-4)GlcNAc = system: Fuc(a1-4)GlcNAc
In short: as §1

[3] = system: Gal(a1-3)Gal(b1-3)GlcNAc(b1-6)GalNAc
In short: as §1

[4] = system: Gal(a1-3)Gal(b1-4)GlcNAc(b1-2)Man(a1-3)[Gal(a1-3)Gal(b1-4)GlcNAc(b1-2)Man(a1-6)]Man(b1-4)GlcNAc(b1-4)GlcNAc
In short: as §1

[5] = system: Gal(a1-3)Gal(b1-4)GlcNAc(b1-2)Man
In short: as §1

Gal(a1-2)Gal = system: Gal(a1-2)Gal
In short: as §1

[6] = system: Gal(a1-3)Gal(b1-3)GlcNAc(b1-2)Man(a1-3)[Gal(a1-3)Gal(b1-3)GlcNAc(b1-2)Man(a1-6)]Man(b1-4)GlcNAc(b1-4)GlcNAc
In short: as §1

Actinohivin (Actinomycete K97)
glycan array binding signal (z-score) (Fuc(b1-3)GlcNAc): -0.17 | glycan array binding signal (z-score) [1]: 0.041 | glycan array binding signal (z-score) [2]: 0.526

SiiE (Salmonella typhimurium), A0A0H3NVH0
glycan array binding signal (z-score) (Gal(a1-3)Gal(b1-3)GlcNAc): 0.637

AgI/IIC123-GFP (Streptococcus mutans)
glycan array binding signal (z-score) (Fuc(a1-4)GlcNAc): 6.16

LcI (Legionella pneumophila)
glycan array binding signal (z-score) (Fuc(b1-3)GlcNAc): 0.056 | glycan array binding signal (z-score) [3]: 4 | glycan array binding signal (z-score) (Gal(a1-3)Gal(b1-3)GlcNAc): 4.41 | glycan array binding signal (z-score) [4]: 0.12 | glycan array binding signal (z-score) [5]: -0.012

AgI/II Vhelical-GFP (Streptococcus mutans)
glycan array binding signal (z-score) (Fuc(a1-4)GlcNAc): 19.1 | glycan array binding signal (z-score) (Fuc(b1-3)GlcNAc): -0.193 | glycan array binding signal (z-score) [1]: -0.049

BambL (Burhholderia ambifaria), Q0B4G1
glycan array binding signal (z-score) (Fuc(a1-4)GlcNAc): 6.86 | glycan array binding signal (z-score) (Fuc(b1-3)GlcNAc): 4.1

SpGH101 (Streptococcus pneumoniae), Q8DR60
glycan array binding signal (z-score) [2]: 0.17

Epa22
glycan array binding signal (z-score) (Gal(a1-2)Gal): -0.244 | glycan array binding signal (z-score) [1]: -0.377

Wza (Escherichia coli), P0A930
glycan array binding signal (z-score) (Fuc(b1-3)GlcNAc): 1.51 | glycan array binding signal (z-score) [6]: 0.652
